For some assays here: Results with a measured potency or affinity are listed apart.
How the values were obtained:
Parameters in all cases: scale not given: direction of the effect not stated beside the values
[1] = target: Protein translocase subunit SecA (Escherichia coli (strain K12)) (UniProt P10408); experiment: Assay to Identify E. coli SecA ATPase Inhibitors; assay type: functional; details: 30 µM
[2] = target: T1, Ubiquitin-activating enzyme e1, putative (Leishmania donovani (strain BPK282A1)) (UniProt E9BSI1); experiment: Leishmania donovani Ubiquitin Activating Enzyme (LdE1); assay type: functional; details: 30 µM
T1 sequence (whole entry): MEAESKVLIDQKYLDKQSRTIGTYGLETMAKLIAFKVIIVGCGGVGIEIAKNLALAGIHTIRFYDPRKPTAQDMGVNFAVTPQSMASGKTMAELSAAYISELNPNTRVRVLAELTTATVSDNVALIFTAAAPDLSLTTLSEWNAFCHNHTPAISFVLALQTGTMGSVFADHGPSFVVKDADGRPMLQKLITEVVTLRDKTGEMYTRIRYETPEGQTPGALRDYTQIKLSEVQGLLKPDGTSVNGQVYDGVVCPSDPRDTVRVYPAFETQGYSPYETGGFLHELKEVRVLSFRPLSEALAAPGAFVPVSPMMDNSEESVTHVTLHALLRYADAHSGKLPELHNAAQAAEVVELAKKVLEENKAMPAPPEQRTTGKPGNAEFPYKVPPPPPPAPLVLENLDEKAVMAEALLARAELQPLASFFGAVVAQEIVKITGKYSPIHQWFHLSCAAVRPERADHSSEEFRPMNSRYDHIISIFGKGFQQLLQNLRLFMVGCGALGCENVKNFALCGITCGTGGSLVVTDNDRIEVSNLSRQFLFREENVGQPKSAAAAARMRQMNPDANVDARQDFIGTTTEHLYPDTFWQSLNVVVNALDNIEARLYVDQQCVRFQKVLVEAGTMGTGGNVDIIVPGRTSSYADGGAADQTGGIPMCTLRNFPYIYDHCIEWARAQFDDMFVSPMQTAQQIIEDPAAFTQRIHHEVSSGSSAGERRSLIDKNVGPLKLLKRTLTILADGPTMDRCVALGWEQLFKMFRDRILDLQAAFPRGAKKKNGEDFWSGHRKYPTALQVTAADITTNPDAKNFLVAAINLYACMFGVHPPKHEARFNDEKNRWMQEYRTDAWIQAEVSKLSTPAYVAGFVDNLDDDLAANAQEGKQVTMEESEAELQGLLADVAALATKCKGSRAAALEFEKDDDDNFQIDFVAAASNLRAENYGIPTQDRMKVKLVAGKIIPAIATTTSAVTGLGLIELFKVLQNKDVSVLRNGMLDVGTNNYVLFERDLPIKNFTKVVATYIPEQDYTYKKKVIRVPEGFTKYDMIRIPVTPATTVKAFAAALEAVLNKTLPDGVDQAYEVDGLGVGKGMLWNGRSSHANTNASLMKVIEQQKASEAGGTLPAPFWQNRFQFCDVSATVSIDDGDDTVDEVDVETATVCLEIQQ

[3] = target: AMP-activated protein kinase, AMPK (Homo sapiens) (UniProt P54646+O43741+P54619+Q9UGJ0+Q9Y478+Q13131+Q9UGI9); experiment: AMP-dependent Kinase enzyme assay. An in vitro enzyme assay that detects ADP turnover that is directly proportional to AMPK activity. This uses naive AMPK that is activated during the assay with MK-8722; assay type: functional; details: 30 µM
[4] = target: Sialic acid-binding Ig-like lectin 9 (Homo sapiens) (UniProt Q9Y336); experiment: Hs-Siglec9 ALPHAscreen SOP 20170721; details: 10 µM
Trypanosoma cruzi = experiment: Trypanosoma cruzi phosphomannomutase and mannose-1-phosphate guanylyltransferase assay; assay type: functional; details: 10 µM
[5] = target: T2, Arginase-2, mitochondrial (Homo sapiens) (UniProt P78540); experiment: in vitro enzyme assay to detect the production of urea directly proportional to the activity of Arginase II; assay type: functional; details: 33.3 µM; further: in the data most compounds retested in dose-response had high values
T2 sequence (whole entry): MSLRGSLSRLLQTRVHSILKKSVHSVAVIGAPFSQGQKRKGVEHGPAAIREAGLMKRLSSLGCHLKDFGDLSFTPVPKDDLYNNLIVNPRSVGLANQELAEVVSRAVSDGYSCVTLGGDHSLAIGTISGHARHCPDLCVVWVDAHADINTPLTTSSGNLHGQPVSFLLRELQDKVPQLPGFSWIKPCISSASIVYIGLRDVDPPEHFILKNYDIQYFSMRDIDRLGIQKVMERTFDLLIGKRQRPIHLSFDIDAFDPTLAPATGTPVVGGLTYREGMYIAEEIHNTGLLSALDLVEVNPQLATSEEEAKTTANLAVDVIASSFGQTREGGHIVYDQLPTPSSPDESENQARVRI

[6] = target: T3, Proteasome subunit beta (Trypanosoma cruzi) (UniProt O96673); experiment: Trypanosoma cruzi proteasome chymotrypsin-like activity (TcProtChymo) assay.; further: in the data most compounds retested in dose-response had high values; assay type: functional; details: 9.37 µM
T3 sequence (whole entry): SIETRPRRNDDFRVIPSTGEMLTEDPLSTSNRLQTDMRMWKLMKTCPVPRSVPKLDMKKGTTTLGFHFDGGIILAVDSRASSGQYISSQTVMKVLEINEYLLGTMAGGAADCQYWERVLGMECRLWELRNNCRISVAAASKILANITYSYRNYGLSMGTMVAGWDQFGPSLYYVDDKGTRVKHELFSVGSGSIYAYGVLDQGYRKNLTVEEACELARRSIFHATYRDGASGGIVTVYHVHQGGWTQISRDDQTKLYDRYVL

Homo sapiens = species on record: Homo sapiens; experiment: To identify inhibition of the IFN signalling (Jak-Stat) pathway via expression of an eGFP reporter gene under the control of an IFN-stimulated response element (ISRE) containing MxA promoter.; assay type: functional; details: 30 µM
[7] = target: T4, Tyrosyl-tRNA synthetase, putative (Trypanosoma cruzi (strain CL Brener)) (UniProt Q4DSP6); experiment: Trypanosoma cruzi tyrosyl tRNA synthetase (TcYRS) _High Tyrosine SOP; assay type: functional; details: 30 µM; further: in the data most compounds retested in dose-response had high values
T4 sequence (whole entry): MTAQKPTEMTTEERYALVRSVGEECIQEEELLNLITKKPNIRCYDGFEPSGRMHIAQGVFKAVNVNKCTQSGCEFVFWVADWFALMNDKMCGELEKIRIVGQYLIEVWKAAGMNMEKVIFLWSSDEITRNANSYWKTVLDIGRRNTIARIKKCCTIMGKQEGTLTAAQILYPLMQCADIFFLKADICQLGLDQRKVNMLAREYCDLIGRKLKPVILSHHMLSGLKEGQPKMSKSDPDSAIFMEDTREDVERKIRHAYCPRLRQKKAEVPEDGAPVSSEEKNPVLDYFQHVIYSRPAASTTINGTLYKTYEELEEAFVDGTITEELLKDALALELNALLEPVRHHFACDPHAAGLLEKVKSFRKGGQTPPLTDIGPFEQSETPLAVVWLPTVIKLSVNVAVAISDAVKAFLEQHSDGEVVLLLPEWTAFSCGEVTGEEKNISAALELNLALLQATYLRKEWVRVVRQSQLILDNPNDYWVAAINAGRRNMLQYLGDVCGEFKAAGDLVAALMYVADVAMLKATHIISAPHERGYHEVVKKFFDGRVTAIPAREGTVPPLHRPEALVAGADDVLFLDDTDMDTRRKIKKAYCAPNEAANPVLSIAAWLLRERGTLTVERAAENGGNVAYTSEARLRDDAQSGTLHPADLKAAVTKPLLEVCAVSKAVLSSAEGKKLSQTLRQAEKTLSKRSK

[8] = target: T4, Tyrosyl-tRNA synthetase, putative (Trypanosoma cruzi (strain CL Brener)); experiment: Trypanosoma cruzi tyrosyl tRNA synthetase (TcYRS) SOP; assay type: functional; details: 30 µM
[9] = target: Chromo domain-containing protein 1 (Saccharomyces cerevisiae (strain ATCC 204508 / S288c) (Baker's yeast)) (UniProt P32657); experiment: ScCHD-1 Enzyme Inhibition Assay; assay type: functional; details: 30 µM; further: in the data most compounds retested in dose-response had high values
Chain of Chromo domain-containing protein 1 (Saccharomyces cerevisiae (strain ATCC 204508 / S288c) (Baker's yeast)) (P32657 whole entry, the tested form may be a part): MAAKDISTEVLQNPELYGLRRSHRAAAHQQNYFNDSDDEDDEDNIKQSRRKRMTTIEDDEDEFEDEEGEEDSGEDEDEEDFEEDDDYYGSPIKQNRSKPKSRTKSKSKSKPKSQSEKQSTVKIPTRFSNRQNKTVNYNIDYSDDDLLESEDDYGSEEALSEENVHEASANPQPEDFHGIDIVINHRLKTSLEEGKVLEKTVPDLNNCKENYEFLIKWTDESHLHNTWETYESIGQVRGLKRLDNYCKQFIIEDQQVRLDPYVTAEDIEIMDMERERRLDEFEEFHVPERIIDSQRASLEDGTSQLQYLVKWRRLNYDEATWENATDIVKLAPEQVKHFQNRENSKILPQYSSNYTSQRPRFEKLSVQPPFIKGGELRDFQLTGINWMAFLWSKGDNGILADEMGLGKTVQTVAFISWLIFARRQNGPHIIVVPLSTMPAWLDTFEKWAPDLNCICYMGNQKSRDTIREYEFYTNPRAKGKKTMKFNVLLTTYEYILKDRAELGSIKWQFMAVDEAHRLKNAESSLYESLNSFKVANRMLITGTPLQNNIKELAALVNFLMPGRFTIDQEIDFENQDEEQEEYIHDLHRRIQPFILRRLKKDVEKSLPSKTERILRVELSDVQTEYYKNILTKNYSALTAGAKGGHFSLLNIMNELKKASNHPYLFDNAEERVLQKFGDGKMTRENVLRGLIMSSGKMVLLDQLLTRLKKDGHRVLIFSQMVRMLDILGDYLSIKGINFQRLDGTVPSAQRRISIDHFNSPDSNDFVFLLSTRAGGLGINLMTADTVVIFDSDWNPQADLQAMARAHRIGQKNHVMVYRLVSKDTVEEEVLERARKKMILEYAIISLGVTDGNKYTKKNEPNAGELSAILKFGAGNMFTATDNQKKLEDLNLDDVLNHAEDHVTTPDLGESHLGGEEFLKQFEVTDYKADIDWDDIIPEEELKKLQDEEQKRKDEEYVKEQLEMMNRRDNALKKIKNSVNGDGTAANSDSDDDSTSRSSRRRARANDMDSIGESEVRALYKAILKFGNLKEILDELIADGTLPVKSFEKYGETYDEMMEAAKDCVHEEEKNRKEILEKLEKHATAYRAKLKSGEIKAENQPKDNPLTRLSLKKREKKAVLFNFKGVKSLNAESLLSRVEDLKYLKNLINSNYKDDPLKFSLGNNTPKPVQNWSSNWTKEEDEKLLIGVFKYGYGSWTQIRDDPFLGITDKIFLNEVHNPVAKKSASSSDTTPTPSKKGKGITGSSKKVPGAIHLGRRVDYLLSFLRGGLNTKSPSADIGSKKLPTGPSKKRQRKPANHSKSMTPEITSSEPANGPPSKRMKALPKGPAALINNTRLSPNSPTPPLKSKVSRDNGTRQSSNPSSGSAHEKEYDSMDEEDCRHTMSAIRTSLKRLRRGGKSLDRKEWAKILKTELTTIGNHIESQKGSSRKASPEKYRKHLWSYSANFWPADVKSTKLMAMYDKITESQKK

Chain of Protein translocase subunit SecA (Escherichia coli (strain K12)) (P10408 whole entry): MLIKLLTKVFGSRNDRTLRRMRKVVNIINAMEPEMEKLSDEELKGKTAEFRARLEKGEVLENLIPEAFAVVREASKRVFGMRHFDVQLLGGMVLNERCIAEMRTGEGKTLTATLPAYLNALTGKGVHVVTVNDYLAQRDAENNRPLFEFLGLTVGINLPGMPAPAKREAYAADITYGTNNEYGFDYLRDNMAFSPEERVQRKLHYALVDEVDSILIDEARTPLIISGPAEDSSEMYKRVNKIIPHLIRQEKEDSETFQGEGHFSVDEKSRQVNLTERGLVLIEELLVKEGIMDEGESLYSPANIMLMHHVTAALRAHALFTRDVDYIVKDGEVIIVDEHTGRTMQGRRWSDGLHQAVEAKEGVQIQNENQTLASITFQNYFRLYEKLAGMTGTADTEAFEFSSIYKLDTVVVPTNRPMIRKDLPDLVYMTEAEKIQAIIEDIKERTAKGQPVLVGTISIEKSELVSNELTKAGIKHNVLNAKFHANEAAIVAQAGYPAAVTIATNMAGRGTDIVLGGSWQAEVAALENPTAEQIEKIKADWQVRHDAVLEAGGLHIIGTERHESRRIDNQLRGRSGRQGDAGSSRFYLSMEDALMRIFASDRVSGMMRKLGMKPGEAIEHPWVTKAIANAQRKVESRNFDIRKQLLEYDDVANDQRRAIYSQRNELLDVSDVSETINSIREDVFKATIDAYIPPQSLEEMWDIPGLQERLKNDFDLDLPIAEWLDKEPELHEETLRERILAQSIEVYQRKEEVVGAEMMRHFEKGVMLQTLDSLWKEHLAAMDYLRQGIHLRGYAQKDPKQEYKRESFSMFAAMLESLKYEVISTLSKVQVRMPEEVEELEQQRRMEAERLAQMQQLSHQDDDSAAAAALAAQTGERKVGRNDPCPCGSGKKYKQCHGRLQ
Chain of Sialic acid-binding Ig-like lectin 9 (Homo sapiens) (Q9Y336 whole entry): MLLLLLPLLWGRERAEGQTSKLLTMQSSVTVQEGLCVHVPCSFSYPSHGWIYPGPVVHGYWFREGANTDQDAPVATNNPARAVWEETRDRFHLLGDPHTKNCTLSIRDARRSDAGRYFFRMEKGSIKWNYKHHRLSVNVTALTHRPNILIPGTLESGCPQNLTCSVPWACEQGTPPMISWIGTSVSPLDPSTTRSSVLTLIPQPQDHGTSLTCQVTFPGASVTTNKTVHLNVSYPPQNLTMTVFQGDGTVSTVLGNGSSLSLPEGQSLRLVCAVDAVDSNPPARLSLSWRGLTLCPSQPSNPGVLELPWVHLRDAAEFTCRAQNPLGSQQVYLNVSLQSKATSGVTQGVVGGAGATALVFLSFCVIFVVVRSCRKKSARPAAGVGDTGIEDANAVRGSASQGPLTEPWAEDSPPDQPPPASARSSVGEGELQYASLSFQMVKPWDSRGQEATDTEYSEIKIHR

Row | Compound | Percent Effect [1] | Percent Effect [2] | Percent Effect [3] | Percent Effect [4] | Percent Effect (Trypanosoma cruzi) | Percent Effect [5] | Percent Effect [6] | Percent Effect (Homo sapiens) | Percent Effect [7] | Percent Effect [8] | Percent Effect [9]
1 | O=C(CCNS(=O)(=O)c1ccc2c(c1)CCCC2)NCc1ccoc1 | -5% | 5.33% | 8.4% | 5.02% | -2.43% | -2.08% | 8.37% | 14.2% | 4.92% | 11.1% | -6.46%
2 | c1ccc(-c2ccc3nc(C4CCN(CC5CC5)CC4)nn3c2)cc1 | 4.34% | -5.48% | 2.06% | 4.55% | 0.992% | 3.99% | 6.08% | -16.5% | 4.17% | 3.7% | 0.798%
3 | CC1=NN(c2ccc(C(=O)N3CCCC(n4ccnc4)C3)cc2)CC1 (configuration not stated) | -5.1% | 10.1% | -5.15% | 0.444% | 9.35% | -1.9% | -1.06% | 15.8% | 10.3% | 16.5% | -6.17%
4 | CCc1nc(C2CCCN(C(=O)c3cccc4cn[nH]c34)C2)no1 (configuration not stated) | -7.64% | 5.41% | 1.19% | 7.35% | -6.41% | -2.77% | 6.64% | 19.4% | 2.97% | 1.22% | 3.58%
5 | Cc1cc(CN2CCC(CNC(=O)c3nccc4ccccc34)C2)[nH]n1 (configuration not stated) | 1.25% | 10.8% | -15.5% | 7.44% | 4.2% | 15.6% | 12.3% | 26.4% | 11.8% | 25.9% | -2.74%
6 | CC1CN(C(=O)NCCCn2cncn2)CCO1 (configuration not stated) | -2.77% | 7.89% | 1.46% | 3.56% | -2.82% | 5.75% | 2.84% | -1.05% | 5.39% | 7.32% | -1.67%
7 | O=C(c1ccsc1)N1CCc2c(CNc3ncccn3)n[nH]c2C1 | -4.87% | 10.7% | 4.32% | 1.51% | 6.95% | -44.6% | 1.88% | 9.05% | -1.04% | 7.5% | -6.05%
8 | Cc1occc1C(=O)N1CCC2(CCCN(CC3CCC3)C2=O)C1 (configuration not stated) | 0.601% | 1.39% | -1.7% | 8.02% | 2.62% | 11% | 13.3% | 13.6% | 6.32% | 10.3% | -2.8%
9 | Cc1cc(N2CCC(N(C)C(=O)c3ccccc3)CC2)nc(C)n1 | -2.59% | 19.2% | 2.37% | 4.5% | 5.09% | 10.4% | 11.4% | 29.3% | 7.53% | 17.5% | -8.12%
10 | COCc1noc(-c2ccc(N(C)Cc3cc(C)no3)nc2)n1 | -1.27% | 0% | -1.25% | 9.06% | 5.79% | 10.9% | 6.9% | 17.1% | 5.82% | 7.32% | -6.04%
11 | CC(C)NC(=O)c1n[nH]c(-n2cnnc2)n1 | -5.17% | 9.33% | -5.08% | 5.32% | 1.77% | -4.05% | 2.77% | 2.63% | 4.23% | 10.3% | -8.26%
12 | Cc1nccc(CN2CCC(c3nnsc3S(C)(=O)=O)CC2)n1 | -3.04% | 6.76% | 5.68% | 4.24% | -3.75% | -1.16% | 8.89% | 16.8% | 3.23% | 11.7% | -12%
13 | Cc1nccn1CC1CCCN1CCCc1nc(-c2cccs2)no1 (configuration not stated) | -0.0404% | 21.6% | -8.26% | -4.35% | -2.92% | -11.6% | 13.3% | 36.5% | 3.45% | 13.6% | 2.34%
14 | CCc1ccc(CN(CCCn2ccnc2)Cc2ccc(C)s2)o1 | -8.95% | 1.35% | 1.91% | 2.18% | -0.79% | -3.94% | 9.36% | 38.5% | 0% | -6.49% | -8.71%
15 | O=C(CCc1ccccc1)C1CCCN(C(=O)c2ncc(F)cc2F)C1 (configuration not stated) | -4.95% | 5.48% | 0.372% | -8.02% | -1.18% | 2.73% | 9.94% | 2.79% | 5.38% | 10% | -1.5%
16 | O=C(c1cccn1Cc1cccs1)N1CCN(C2CC2)CC1 | -4.51% | 0% | 3.71% | 11% | 8.05% | 0% | 11.3% | -0.305% | 6.8% | 14.6% | -8.6%
17 | Cc1noc(C)c1CNc1cc(N2CCCC2CO)ncn1 (configuration not stated) | -2.84% | 6.33% | -25.2% | 4.54% | 1.54% | 1.5% | 1.03% | -8.87% | 0% | 12.7% | -23.1%
18 | CNc1cncc(C2CCCN2Cc2ccccn2)n1 (configuration not stated) | -2.75% | -4.05% | 3.64% | 7.85% | 2.37% | 1.62% | 29.5% | -2.5% | 9.68% | 9.09% | -18.3%
19 | O=C(Cn1cc(C(=O)O)ccc1=O)NCc1ccc(F)c(Cl)c1 | -2.28% | 9.33% | -1.08% | -0.406% | 4.91% | -6.87% | 11.7% | 27% | 4.23% | 12.8% | -7.6%
20 | O=C(Cc1ccc(-n2cccn2)cc1)N1CCCC(n2cccn2)C1 (configuration not stated) | -9.35% | 10.4% | -6.09% | -18.3% | 11.5% | -1.9% | 13.8% | -3.32% | 6.67% | 11.8% | -20%
21 | CN(C(=O)c1ccccc1Cl)C1CCN(c2ccccn2)CC1 | -6.46% | 23.4% | -2.17% | -1.36% | 6.95% | -2.32% | 12.7% | 9.9% | 7.62% | 23.5% | -2.92%
22 | Cc1noc(C)c1CN1CC2(CCN(C(=O)c3cscn3)CC2)CC1=O | -5.65% | 10.4% | 0.445% | 16.6% | 5.01% | -5.52% | 14.1% | 0.0432% | 6.45% | 11.1% | -2.57%
